PubChem BioAssay AID652010 (The Scripps Research Institute Molecular Screening Center, 2013)
Screen size: about 370,000 compounds; about 4,100 (1.1%) were called active.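 How the source made its calls: active means inhibition above the mean over all tested compounds plus 3 SD (cut at about 3.6% in these data); inactive means the rest.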 This excerpt belongs to a sample that is enriched for actives.

Test: relief of DAX-1 repression of SF-1 activity – cell-based, luminescence, SF-1 (NR5A1), full-length DAX-1, primary screen (AID 652010);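 further: 0% = DAX-1 cells with DMSO and 100% = cells lacking DAX-1 with DMSO; higher inhibition means more luminescence from relief of DAX-1 repression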
Conditions: HEK293T StAR-luciferase reporter, SF-1/DAX-1 repression relief; at 6.8 µM; hits give high values

SMILES | inhibition
O=C(N/N=C\C1CC=CCC1)c1ccc(Br)o1 (stereo unspecified) | 8.53% (active)
COC(=O)C(C(=O)OC)c1ccccc1NS(=O)(=O)c1cccc2ccccc12 | 0.06% (inactive)
Nc1[nH]c(/C=C2/CCCCC2n2[nH]c(=O)n(-c3ccccc3)c2=O)c(Cc2ccccc2)[n+]1Cc1ccccc1 (stereo unspecified) | -0.55% (inactive)
CN(Cc1ccccc1)C(=O)COC(=O)/C=C/c1ccc2c(c1)OCO2 | 0.06% (inactive)
CCc1ccc2oc(-c3ccc(N)cc3)nc2c1 | 5.85% (active)
O=C(NCCCc1ccccc1)c1cc(COc2c(F)cccc2F)on1 | 1.02% (inactive)
CCCCNc1cccc2c1S(=O)(=O)N[C@@H](C)CO2 | -0.56% (inactive)
COc1ccc(Cn2ccc3ccc(-c4ccc5ccn(Cc6ccccc6C)c5c4)cc32)cc1 | -0.33% (inactive)
CCCNC(=O)Nc1ccc2c(c1)C(=O)N(C)[C@H]1CC[C@H](CC(=O)NCC3CCCCC3)O[C@@H]1CO2 | -0.63% (inactive)
COc1cc(OC)c(C(=O)N2CCCC2)cc1OC | -0.07% (inactive)
CCOc1cccc(C(=O)Nc2cnn(Cc3ccccc3)c2)c1 | -0.67% (inactive)
C#CCN([C@H](C(=O)OC)C(C)CC)S(=O)(=O)c1ccccc1Br (stereo partly specified) | -0.34% (inactive)
Cn1cccc1C(=O)OCC(=O)NCCc1ccccc1 | 0.5% (inactive)
O=C(O)CC(Cc1ccccc1)C(=O)Nc1ccc([N+](=O)[O-])cc1 (stereo unspecified) | -0.05% (inactive)
COc1cccc(N(C)C(=O)[C@@H](C)[C@@H](O)c2ccc3ccccc3c2)c1 | -0.75% (inactive)
C=CCN1C(=O)[C@H](CC(=O)NCCCN2CCCC2=O)[C@@]2(C(=O)OCC)CCCC=C12 | 0.2% (inactive)
CCOC(=O)c1c(NC(=S)SC)sc(C(=O)N2CCc3ccccc3C2)c1C | 0.68% (inactive)
COC(=O)[C@]12C[C@H](CC(=O)NCc3ccccc3)C(=O)N(CCC3=CCCCC3)C1=C[C@H](C(C)C)O[C@@H]2C1CC1 | -1.17% (inactive)
O=C(O)c1ccc2c(=O)n3c(nc2c1)/C(=C/c1ccc(OC(F)F)cc1OC(F)F)CC3 | 0.3% (inactive)
CCOC(=O)c1cn[nH]c1NC(=S)Nc1ccccc1 | 4.39% (active)
S=C(c1ccc(-c2ccccc2)o1)N1CCCCC1 | 5.8% (active)
COc1ccc(C(CNC(=O)c2cc(S(=O)(=O)Nc3cccc(C)c3)ccc2C)N2CCCC2)cc1 (stereo unspecified) | 4.48% (active)
Nc1ccc2nn(-c3ccc(Cl)cc3)nc2c1 | 4.89% (active)

SMILES | inhibition
Clc1ccc(Cc2nnc(-c3cccs3)o2)cc1 | -0.54% (inactive)
O=C(Nc1ccc2c(c1)OCCO2)C(C1CC1)N1CCC(Cc2ccccc2)CC1 (stereo unspecified) | -0.46% (inactive)
Cc1nc(-c2ccc(NC(=O)c3cccs3)cc2)cs1 | 3.66% (active)
O=C(CSc1nc2ccccc2n1Cc1ccccc1Cl)N/N=C\c1c[nH]c2ccccc12 | -0.91% (inactive)
CCCCCCCCN1C(=O)[C@@H](CC(=O)N2CCN(C(=O)OCC)CC2)C[C@@]2(C(=O)OC)C1=C[C@H](C1CCCC1)O[C@@H]2C | 0.13% (inactive)
O=C(O)C1CCCN1S(=O)(=O)c1ccc(Br)cc1 (stereo unspecified) | 0.15% (inactive)
CC(=NNC(N)=O)c1ccc(Cl)c(-n2cccc2)c1 | -0.18% (inactive)
CCN(c1ccccc1)S(=O)(=O)c1ccc(OCC(=O)N2CCCC2)cc1 | 4.72% (active)
CC(C)(C)c1ccc(S(=O)(=O)NCC2CCN(C(=O)C(=O)c3cc4ccccc4o3)CC2)cc1 | -1.6% (inactive)
COC(=O)C12C=C3CC(c4ccccc4)=C3C(=O)N1Cc1[nH]c3ccccc3c1C2 (stereo unspecified) | 0.17% (inactive)
CCOc1ccccc1C(=O)N1CCC[C@@H]1C(=O)N1CCC[C@H]1C(=O)NCc1ccccc1 | 0.55% (inactive)
CC[C@]1(O)C[C@@H]2CN(CCc3c([nH]c4ccccc34)[C@@](C(=O)OC)(c3cc4c(cc3OC)N(C)[C@H]3[C@@](O)(C(=O)OC)[C@H](OC(C)=O)[C@]5(CC)C=CCN6CC[C@]43[C@@H]65)C2)C1 | 9.42% (active)
COc1ccc(S(=O)(=O)n2nc(C)c(S(=O)(=O)N3CCOCC3)c2C)cc1 | -0.25% (inactive)
COC(=O)c1ccccc1Oc1c(F)c(F)nc(N2CCOCC2)c1F | 0.02% (inactive)
CCOCCCNC(=O)c1cc2c(=O)n3ccccc3nc2s1 | 0.63% (inactive)
O=C(CSc1nc2ccccc2s1)N=Nc1c(O)[nH]c2ccccc12 | 0.2% (inactive)
Cc1ccc(C(=O)N2CCN(C3CCCCC3)CC2)s1 | 0.45% (inactive)
O=C(CCc1ccccc1F)N1CCN(c2ccccc2)CC1 | -0.1% (inactive)
O=C(NCCc1csc(-c2ccccc2)n1)c1ccccc1F | -1.18% (inactive)
CCCCNC(=O)C[C@@H]1C(=O)N(CCc2ccc(Cl)cc2)C2=CCCC[C@]21C(=O)OCC | -1.99% (inactive)
COCCNC(=S)c1ccc(OC)cc1 | 0.05% (inactive)
Clc1ccc2nc(CSc3ccccc3)cn2c1 | 4.45% (active)
Cc1ccc2c(c1)C1CN(C)CCC1N2S(=O)(=O)c1ccc(Oc2ccc([N+](=O)[O-])cc2)cc1 (stereo unspecified) | -0.52% (inactive)

SMILES | inhibition
COc1ccc(NC(=O)c2ccc(OC)cc2)cc1 | 4.59% (active)
O=[N+]([O-])c1ccc2c(c1)C(O)n1nc(-c3ccccc3)nc1S2 (stereo unspecified) | -0.33% (inactive)
Cc1cc(N)n2nc(-c3ccc(C(C)(C)C)cc3)cc2n1 | 5.95% (active)
COc1ccc(C(=O)CSc2nnc(-c3cnccn3)n2-c2ccc(C)cc2)cc1 | 0.38% (inactive)
O=C(NC1CCc2ccccc21)C12CN(Cc3ccccc3)CC1C(c1cccc([N+](=O)[O-])c1)=NO2 (stereo unspecified) | -0.99% (inactive)
Cc1ccc(Cc2c(-c3ccc(C)cc3)nc3c4ccccc4ccn23)cc1 | -1.54% (inactive)
C=CCn1c(C)cc(C(=O)CN2C(=O)c3ccccc3C2=O)c1C | 3.9% (active)
CC(=O)N1C[C@@H](CO)[C@@H](N(C)C(=O)C(C)(C)C)C[C@H]1c1ccccc1Br | 0.98% (inactive)
COC(=O)c1ccc2nc(-c3ccccc3)c(Cc3ccc(OC)cc3C)n2c1 | 3.05% (inactive)
COc1ccc(C(=O)Nc2ccc(-n3nncc3C(C)(C)C)cc2)cc1 | -0.32% (inactive)
CCN(CC(=O)Nc1c(F)cccc1F)C(=O)c1cnc(C)cn1 | 4.81% (active)
C=CCN1C(=O)[C@@H](CC(=O)N2CCN(C(=O)OCC)CC2)[C@]2(C(=O)OCC)CCCCC/C=C/12 | 1.04% (inactive)
O=S1(=O)c2c(cccc2N2CCCC2)O[C@H](COCc2ccccc2)CN1C1CC1 | -1.16% (inactive)
COc1ccc(C(=O)NC2CC(C)(C)Cc3c2cnn3-c2ccccc2)c(OC)c1 (stereo unspecified) | -3.2% (inactive)
O=C(CSc1nc2ccccc2nc1N1CCCCC1)N1CCN(S(=O)(=O)c2cccc([N+](=O)[O-])c2)CC1 | 0.77% (inactive)
CCCCNC(=O)C[C@H]1C[C@@]2(C(=O)OC)C(=C[C@H](COCc3ccccc3)O[C@@H]2C)N(Cc2ccc(Cl)cc2Cl)C1=O | -0.49% (inactive)
COC[C@@H]1CCCN1c1ccc2c(c1)O[C@H](C)CCN(C1CC1)S2(=O)=O | -1.04% (inactive)
COc1ccc(-n2c(SCC(=O)NC3CCCC3)nnc2-c2ccncc2)cc1 | -0.56% (inactive)
O=C(Nc1cccc(F)c1)NC1CCCCCCC1 | 4.46% (active)
O=C(NCc1ccccc1)[C@H]1CCCN1C(=O)[C@H]1CCCN1C(=O)N1CCOCC1 | 0.17% (inactive)
Cc1ccnc(NC(=O)Cn2ccc([N+](=O)[O-])n2)c1 | 0.11% (inactive)
CCOC(=O)[C@@]12CCC3=C1N(CCC3)C(=O)[C@H](CC(=O)N1CCN(C(=O)c3ccco3)CC1)C2 | 0.29% (inactive)
COc1cccc(CNC(=O)[C@H]2CCCN2C(=O)[C@H]2CCCN2C(=O)c2cc(F)cc(F)c2)c1 | 0.51% (inactive)

SMILES | inhibition
Cc1ccc(NC(=O)c2cnc(SCC(=O)NCC3CCCO3)n(C)c2=O)cc1 (stereo unspecified) | 3.81% (active)
CN(CC(=O)NCCc1ccc(F)cc1)CC(=O)Nc1ccc(F)c(F)c1F | -0.18% (inactive)
Cc1ccc(NS(=O)(=O)c2cc3c(cc2Br)NC(=O)CO3)cc1C | -2.1% (inactive)
C=CCN=C1NC(c2ccccc2)C(C(=O)OC)=C(C)N1Cc1ccc(C(F)(F)F)cc1 (stereo unspecified) | -0.62% (inactive)
COc1ccc(N2CCN(CCNS(=O)(=O)c3ccc([N+](=O)[O-])cc3)CC2)cc1 | -1.45% (inactive)
COc1ccc([C@H]2OC(=O)C[C@H]2C(=O)N2CCN(c3ccccc3F)CC2)cc1OC | 0.35% (inactive)
COc1cccc(C(=O)Nc2cc3c(cc2Br)OCCCO3)c1 | 2.47% (inactive)
CN(C)CCN(C(=O)CN1C(=O)c2ccccc2C1=O)c1nc2cc3c(cc2s1)OCCO3 | 4.33% (active)
CN(C)S(=O)(=O)c1ccc(C(=O)NCC2(N3CCOCC3)CCCCC2)cc1 | 3.47% (inactive)
CCOc1cc(/C=N/O)ccc1OCc1ccccc1F | 0.47% (inactive)
COCc1cc(N2CCN(C(=O)OC(C)(C)C)C[C@@H]2C)ccc1N1CCN(Cc2ccccc2)[C@H](C)C1 | -0.7% (inactive)
Cn1c(SCC(=O)c2cccs2)nnc1-c1ccco1 | 0.71% (inactive)
CCN(CC)C(=O)CC[C@@H]1CC[C@]2(CCCN(S(=O)(=O)C3CCCCC3)C2)O1 | -1.81% (inactive)
CC(NS(=O)(=O)c1ccc(OCC(=O)N2CCCC2)cc1)c1ccccc1 (stereo unspecified) | 0.22% (inactive)
CN1OC[C@@H]2CN(C(=O)c3ccc(-c4ccccc4)cc3)[C@H](c3ccc(-c4cccc(F)c4)cc3)C[C@@H]21 | -1.11% (inactive)
COc1ccc2nc(SCc3ccccc3)nc(C)c2c1 | 5.06% (active)
O=S(=O)(Nc1cccc(-c2ccc(N3CCOCC3)nn2)c1)c1ccc(Cl)c(Cl)c1 | 0.25% (inactive)
O=C(CCc1ccccc1)Nc1ccc(NC(=O)C2CCCCC2)nc1 | -0.14% (inactive)
CCN(CC(=O)Nc1ccc(C)c(S(=O)(=O)N(C)C)c1)Cc1ccccc1 | 0.23% (inactive)
O=C(CN1CCC(NC(=O)NCc2ccccc2)CC1)Nc1ccc2c(c1)OCCO2 | -0.91% (inactive)
CN(C)[C@H]1CCN(c2cccc3c2S(=O)(=O)N2CC[C@H](C2)O3)C1 | 0.33% (inactive)
NNc1cccc(C=Cc2ccccc2)cc1=O | 4.11% (active)
